The record followed here is PubChem BioAssay (NCI).

This is part of a sample that, as a whole, favours compounds with a hit. Of some 83,000 tested, about 20% had one in any assay.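 Treatment: one concentration, 48 hours, 96-well format. Scoring: percent growth, with anything below 10 considered active.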 Values without a mark were called inactive. The source made the active and inactive calls.

Holding throughout (assay): NCI-60 one-dose screen, 48 h (100 = growth as untreated, 0 = no growth, -100 = all killed)
Holding throughout (conditions): 10 µM unless noted

For test [1], the system named is DU-145 prostate.
In test [2] the test system is K-562 leukemia.
The subject of test [3] is MALME-3M melanoma.
Test [4] has as its system MDA-MB-231 breast.
Test [5] concerns RXF 393 renal.
Test [6] relates to SF-268 CNS.
The subject of test [7] is SF-295 CNS.
For test [8], the system named is SF-539 CNS.
For test [9], the system named is UACC-257 melanoma.
Test [10] has as its system M14 melanoma.
Test [11] concerns HCT-15 colon.
Test [12] concerns HT29 colon.
The test system of test [13] is SNB-75 CNS.
In test [14] the test system is SNB-19 CNS.
Test [15] concerns U251 CNS.
The subject of test [16] is PC-3 prostate.
Test [17] has as its system SK-MEL-5 melanoma.
Test [18] deals with UACC-62 melanoma.
Test [19] relates to SK-MEL-28 melanoma.
Test [20] relates to LOX IMVI melanoma.

Consider `C=CC(=O)N1CCC[C@H](n2c(=O)n(-c3ccc(Oc4ccccc4)cc3)c3c(N)ncnc32)C1`, for which the growth in test [1] is 62.4%; in test [2], 66.7%; in test [3] it was 98.2%; in [4], 99.6%; in test [5], 84.8%; in test [6], 71.6%. Moreover, the growth in test [7] is 98.4%; in [8] it was 104%; in test [9], 62.9%; in test [10], 84.1%; in test [11], 98.3%; in test [12], 68.9%. Moreover, the growth is 113% in test [13]; 79.1% in test [14]; 89.2% in test [15]; 87.9% in test [16]; 94.1% in test [17]; 81.2% in [18]. Also, the growth in [19] was 113%.

Consider `NC(=O)Nc1cc(-c2cccc(F)c2)sc1C(=O)N[C@H]1CCCNC1`, for which the growth in test [1] is -8.14% (active); in test [2], 2.46% (active); in test [3] it was 0.0893% (active); in test [4] it was -8.48% (active); in test [5], -89.1% (active); in test [6], -9.94% (active). Besides, the growth was 3.74% (active) in test [7]; -77.5% (active) in test [8]; 5.95% (active) in [9]; -13.8% (active) in test [10]; -10.6% (active) in [11]; -24% (active) in test [12]. Besides, the growth is -89.8% (active) in test [13]; -26.7% (active) in [14]; -62% (active) in [15]; 16.2% in [16]; -27.5% (active) in test [17]; -21.1% (active) in [18]. In test [19], the growth was 14.2%.

`CC(=O)C1CC(C)CCC1C(C)C` (centres undefined): the growth in test [1] is 111%; in [2] it was 77%; in test [3] it was 126%; in [4], 80.2%; in test [5], 107%; in [6], 105%. The growth is 120% in test [7]; 102% in test [8]; 111% in test [9]; 103% in [10]; 104% in [11]; 101% in test [12]. For the same molecule, the growth in test [13] is 81.1%; in test [14] it was 91.1%; in [15] it was 107%; in [16] it was 55.4%; in test [17] it was 98.9%; in [18], 85.3%. Moreover, in [19], the growth was 123%.

As for `CC1=CC2c3oc(-c4ccccc4)c(C(=O)c4ccccc4)c3CNC2C=C1` (centres undefined), the growth in [1] is 112%; in test [2], 95.8%; in test [3], 98.8%; in test [4], 88.4%; in test [5], 94.2%; in [6], 97.9%. The growth was 95.9% in [7]; 109% in [8]; 70.6% in test [9]; 96.1% in [10]; 97.2% in test [11]; 84.2% in test [12]. Moreover, the growth in test [13] was 79.7%; in [14] it was 91.6%; in test [15], 80.7%; in [16], 94%; in test [17] it was 103%; in test [18] it was 87.9%. Also, the figures for the growth in test [20] and in test [19] were 86.2% and 111%, respectively.

`CS(=O)(=O)CCNCc1ccc(-c2ccc3ncnc(Nc4ccc(OCc5cccc(F)c5)c(Cl)c4)c3c2)o1`: the growth in [1] was 12%; in [2], -22.7% (active); in [3] it was -80.3% (active); in test [4], -62.8% (active); in [5], -73.9% (active); in test [6], 8.76% (active). The growth is -7.05% (active) in test [7]; -91% (active) in test [8]; -94.1% (active) in [9]; -64.5% (active) in test [10]; -3.39% (active) in [11]; -59.1% (active) in test [12]. Besides, the growth in test [13] is -97.2% (active); in test [14], 3.57% (active); in [15], -84.8% (active); in [16], -20.6% (active); in test [17], -98.9% (active); in [20], -72.5% (active). Further, in [19], the growth is -95.7% (active).

With `COc1ccc2c(c1)cn1c3ccc(O)cc3nc(N)c21`, the growth in test [1] is 24.1%; in test [2], 11.1%; in [3], 31.2%; in test [4], 23.6%; in test [5], 3.22% (active); in test [6] it was 31.6%. Moreover, the growth in [7] is 21.9%; in test [8], -23.2% (active); in test [9], 60.4%; in test [10] it was 10.4%; in [11], 18.5%; in test [12] it was 21.2%. In addition, the growth in test [13] is 15%; in test [14], 26.9%; in test [15], 23.7%; in [16] it was 19.9%; in [18], 32.5%; in test [20], 24.2%. The growth in [19] is 42.6%.

As for `O=C(Nc1cnn2ccc(N3CCC[C@@H]3c3cc(F)ccc3F)nc12)N1CC[C@H](O)C1`, the growth is 110% in [1]; 74.8% in test [2]; 114% in [3]; 88.2% in [4]; 80.7% in test [5]; 91% in [6]. The growth is 96.9% in test [7]; 77.4% in test [8]; 70.8% in test [9]; 81.5% in test [10]; 92.6% in [11]; 74.1% in [12]. For the same molecule, the growth in [13] is 29.1%; in test [14], 92%; in test [15], 85.7%; in test [16], 89.4%; in test [17], 97.8%; in test [20], 80.1%. Besides, the growth in [19] is 109%.
